Assay [1] can be described thus: qHTS assay to identify small molecule agonists of the peroxisome proliferator-activated receptor delta (PPARd) signaling pathway - cell viability counter screen (AID 743211; active = well fitted curve in the direction sought with a large enough effect in the repeat runs; an effect the other way counts as inactive or inconclusive; also: nearly all actives have a fitted effect of over 55% in size). An outline of the steps:
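PPARd-bla HEK293H cells (3000/well) were pre-incubated 5 h at 37 C, then exposed to compound for 17 h at 37 C. After 2 h with LiveBLAzer substrate, CellTiter-Glo was added to the same wells; luminescence read after 30 min at room temperature.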

The target of assay [2] is Peroxisome proliferator-activated receptor delta (Homo sapiens) (UniProt Q03181). Briefly: qHTS assay to identify small molecule agonists of the peroxisome proliferator-activated receptor delta (PPARd) signaling pathway (AID 743212). The procedure, abridged: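 HEK293H UAS-bla reporter cells, human PPARd system; compounds delivered in DMSO after 5 h plating, then at 37 C. Beta-lactamase FRET read, 2 h RT substrate step.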
Chain of Peroxisome proliferator-activated receptor delta (Homo sapiens) (Q03181 whole entry, looked up): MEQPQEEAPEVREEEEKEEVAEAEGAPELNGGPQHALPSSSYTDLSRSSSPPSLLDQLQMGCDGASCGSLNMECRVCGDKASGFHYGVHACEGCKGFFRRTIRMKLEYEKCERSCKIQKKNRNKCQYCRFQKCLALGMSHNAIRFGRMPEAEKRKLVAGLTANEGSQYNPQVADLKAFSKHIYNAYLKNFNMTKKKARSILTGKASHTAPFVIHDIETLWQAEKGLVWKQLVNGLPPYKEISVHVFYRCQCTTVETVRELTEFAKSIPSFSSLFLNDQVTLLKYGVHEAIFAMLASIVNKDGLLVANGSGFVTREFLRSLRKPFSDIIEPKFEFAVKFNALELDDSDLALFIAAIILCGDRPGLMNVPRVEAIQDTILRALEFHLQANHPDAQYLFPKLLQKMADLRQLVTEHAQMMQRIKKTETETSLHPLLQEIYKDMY

Assay [3] can be described thus: qHTS assay to identify small molecule antagonists of the peroxisome proliferator-activated receptor delta (PPARd) signaling pathway - cell viability counter screen (AID 743213; active = well fitted curve in the direction sought with a large enough effect in the repeat runs; an effect the other way counts as inactive or inconclusive; also: nearly all actives have a fitted effect of over 50% in size; also: potency is read from the fitted curve at half-maximal effect). An outline of the steps: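 Cytotoxicity counter screen: CellTiter-Glo luminescence read 30 min after addition, in the same wells as the reporter assay. There, PPARd UAS-bla HEK293H cells (3000/well) were treated 17 h at 37 C with compound and 300 nM L165041.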

Assay [4] concerns the target Peroxisome proliferator-activated receptor delta (Homo sapiens) (UniProt Q03181). Briefly: qHTS assay to identify small molecule antagonists of the peroxisome proliferator-activated receptor delta (PPARd) signaling pathway (AID 743215; active = well fitted inhibition curve with a large enough effect in the signal ratio in the repeat runs, not every such curve was filed as active; the % refers to the signal ratio;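 also: cells stimulated with agonist L165041 at 300 nM final during compound exposure; series mostly up to about 62 µM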). The procedure, abridged:
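Antagonist-mode beta-lactamase reporter screen: HEK293H cells with UAS-bla under PPARd control, stimulated by 300 nM L165041 (final) alongside test compound for 17 h at 37 C, then FRET fluorescence after 2 h substrate incubation.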

A short description of assay [5]: qHTS assay to identify small molecule agonists of the farnesoid-X-receptor (FXR) signaling pathway - cell viability counter screen (AID 743218; active = well fitted curve in the direction sought with a large enough effect in the repeat runs; an effect the other way counts as inactive or inconclusive; also: nearly all actives have a fitted effect of over 45% in size). An outline of the steps:
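In GeneBLAzer FXR-UAS-bla HEK 293T cells, compounds act for 16 h at 37 C. Cell viability is then scored in the reporter wells by CellTiter-Glo, 30 min at RT, luminescence.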

A short description of assay [6]: qHTS assay to identify small molecule antagonists of the farnesoid-X-receptor (FXR) signaling pathway - cell viability counter screen (AID 743221; active = well fitted cell-killing curve with a large enough effect in the repeat runs, not every such curve was filed as active; also: nearly all actives have a fitted effect of over 50% in size; also: potency is read from the fitted curve at half-maximal effect). An outline of the steps: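 GeneBLAzer FXR-UAS-bla HEK 293T cells, compound plus chenodeoxycholic acid (50 uM final), 16 h at 37 C. CellTiter-Glo added to the same wells after the beta-lactamase read; luminescence read after 30 min at room temperature as viability.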

Assay [7] addresses Vitamin D3 receptor (Homo sapiens) (UniProt P11473). The assay is described as follows: qHTS assay to identify small molecule agonists of the vitamin D receptor (VDR) signaling pathway (AID 743222). The procedure, abridged: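 Agonist activity measured in VDR-bla reporter cells. Exposure 16 h, 37C, 5% CO2; detection by B/G FRET substrate, 2 h RT.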
Assay [8] can be described thus: qHTS assay to identify small molecule agonists of the vitamin D receptor (VDR) signaling pathway - cell viability counter screen (AID 743224; active = well fitted curve in the direction sought with a large enough effect in the repeat runs; an effect the other way counts as inactive or inconclusive; also: series mostly up to about 63 µM; nearly all actives have a fitted effect of over 50% in size). The procedure, abridged: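 VDR-bla cell line, quantitative HTS format; 16 h compound incubation (37C, 5% CO2); ATP-based CellTiter-Glo luminescence measured in the reporter assay wells.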
The nature of assay [9]: qHTS assay to identify small molecule antagonists of the vitamin D receptor (VDR) signaling pathway - cell viability counter screen (AID 743225; active = well fitted curve in the direction sought with a large enough effect in the repeat runs; an effect the other way counts as inactive or inconclusive; also: nearly all actives have a fitted effect of over 50% in size). The procedure, abridged: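 VDR-UAS-bla HEK 293T cells were plated and incubated 4 h at 37C, then dosed with compound plus 3 nM (final) 1-alpha,25-dihydroxyvitamin D3 for 16 h. After the 2 h beta-lactamase read, viability in the same wells was read as CellTiter-Glo luminescence after 30 min at room temperature.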

Assay [10] can be described thus: qHTS assay to identify small molecule agonists of the NFkB signaling pathway - cell viability counter screen (AID 1159515). Also: series mostly up to about 61 µM; nearly all actives have a fitted effect of over 55% in size. The procedure, abridged:
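Viability in NFkB-bla ME-180 cells was measured by CellTiter-Glo luminescence, 30 min room temperature, in wells already treated 5 hr with compounds and read for reporter FRET.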

A short description of assay [11]: qHTS assay to identify small molecule agonists of the endoplasmic reticulum stress response signaling pathway (AID 1159516; active = well fitted activation curve with a large enough effect in the signal ratio in the repeat runs, not every such curve was filed as active; the % refers to the signal ratio). The procedure, abridged:
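ER stress element reporter (bla) in HeLa. 1,500 cells/well, overnight attachment; 5 hr compound; 2 hr RT substrate; dual-emission fluorescence.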

Assay [12] can be described thus: qHTS assay to identify small molecule agonists of the endoplasmic reticulum stress response signaling pathway - cell viability counter screen (AID 1159517). The procedure, abridged: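 Cells, HeLa ESRE-bla; density, 1,500/well; dosing, 5 hr at 37 C, 5% CO2; readout, CellTiter-Glo luminescence after 30 min RT.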
The nature of assay [13]: qHTS assay to identify small molecule antagonists of the retinoid-related orphan receptor gamma (ROR-gamma) signaling pathway - cell viability counter screen (AID 1159520; active = well fitted curve in the direction sought with a large enough effect in the repeat runs; an effect the other way counts as inactive or inconclusive; also: nearly all actives have a fitted effect of over 50% in size). An outline of the steps: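 Cytotoxicity was read from cellular ATP (CellTiter-Glo luminescence) after 16 hr at 37 C with 1 uM doxycycline induction. The inducer was added 2 hr after compound transfer to Tet-on ROR gamma CHO cells.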

Assay [14] addresses Nuclear receptor ROR-gamma (Homo sapiens) (UniProt P51449). Briefly: qHTS assay to identify small molecule antagonists of the retinoid-related orphan receptor gamma (ROR-gamma) signaling pathway (AID 1159521; active = well fitted curve in the direction sought with a large enough effect in the repeat runs; an effect the other way counts as inactive or inconclusive; also: nearly all actives have a fitted effect of over 50% in size; also: potency is read from the fitted curve at half-maximal effect). The procedure, abridged:
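Tet-on ROR-gamma CHO cells with ROR response element-luciferase reporter; compounds added 2 hr before 1 uM doxycycline induction, then 16 hr at 37 C. Antagonism scored as decreased ONE-Glo luminescence.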

Assay [15] in a line: qHTS assay to identify small molecule agonists of the AP-1 signaling pathway - cell viability counter screen (AID 1159525). Also: nearly all actives have a fitted effect of over 55% in size. The procedure, abridged: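 Luminescent ATP readout (Cell Titer Glo, 30 min RT), normalised to DMSO and tetra n-octyl ammonium bromide controls. Cells were ME-180 AP-1-bla in 0.5% dialyzed FBS Opti-MEM, with a 5 h, 37 °C compound exposure.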
Assay [16] can be described thus: qHTS assay to identify small molecule agonists of the AP-1 signaling pathway (AID 1159526).
The target in assay [17] is Vitamin D3 receptor (Homo sapiens) (UniProt P11473). The assay is described as follows: qHTS assay to identify small molecule antagonists of the vitamin D receptor (VDR) signaling pathway (AID 743223; active = well fitted inhibition curve with a large enough effect in the signal ratio in the repeat runs, not every such curve was filed as active; the % refers to the signal ratio). An outline of the steps: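 VDR-bla cells were treated with compound plus 3 nM final 1alpha,25-dihydroxyvitamin D3 for 16 h at 37C. Beta-lactamase reporter read by B/G FRET substrate fluorescence after 2 h at room temperature. qHTS format.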
Chain of Vitamin D3 receptor (Homo sapiens) (P11473 whole entry, looked up): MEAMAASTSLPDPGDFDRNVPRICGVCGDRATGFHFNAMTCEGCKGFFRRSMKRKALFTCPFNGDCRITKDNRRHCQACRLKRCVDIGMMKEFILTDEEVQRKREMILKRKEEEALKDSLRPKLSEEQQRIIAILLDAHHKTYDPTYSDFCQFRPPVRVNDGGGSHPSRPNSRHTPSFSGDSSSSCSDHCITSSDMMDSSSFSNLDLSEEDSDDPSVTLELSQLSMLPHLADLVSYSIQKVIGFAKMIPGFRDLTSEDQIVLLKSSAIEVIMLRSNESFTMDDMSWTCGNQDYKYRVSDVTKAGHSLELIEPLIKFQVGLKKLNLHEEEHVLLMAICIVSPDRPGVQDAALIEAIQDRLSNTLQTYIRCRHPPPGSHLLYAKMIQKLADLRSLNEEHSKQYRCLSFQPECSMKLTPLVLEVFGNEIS

In assay [18] the target is Retinoic acid receptor RXR-alpha (Homo sapiens) (UniProt P19793). The assay is described as follows: qHTS assay to identify small molecule agonists of the RXR signaling pathway (AID 1159527). Also: nearly all actives have a fitted effect of over 35% in size. Also: potency is read from the fitted curve at half-maximal effect. An outline of the steps:
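GeneBLAzer RXR-alpha-UAS-bla HEK 293T cells in 2% charcoal-stripped FBS medium were exposed to compounds for 16 hr at 37 C in agonist mode. Beta-lactamase reporter read as 460/530 nm FRET ratio after 2 hr substrate loading.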

In assay [19] the target is Bile acid receptor (Homo sapiens) (UniProt Q96RI1). Briefly: qHTS assay to identify small molecule antagonists of the farnesoid-X-receptor (FXR) signaling pathway (AID 743217; active = well fitted inhibition curve with a large enough effect in the signal ratio in the repeat runs, not every such curve was filed as active; the % refers to the signal ratio). The procedure, abridged: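 Beta-lactamase reporter under UAS control in HEK 293T cells; compound exposure 16 h at 37 °C in the presence of chenodeoxycholic acid (50 uM final); signal from B/G FRET substrate after 2 h at room temperature.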
Chain of Bile acid receptor (Homo sapiens) (Q96RI1 whole entry, looked up): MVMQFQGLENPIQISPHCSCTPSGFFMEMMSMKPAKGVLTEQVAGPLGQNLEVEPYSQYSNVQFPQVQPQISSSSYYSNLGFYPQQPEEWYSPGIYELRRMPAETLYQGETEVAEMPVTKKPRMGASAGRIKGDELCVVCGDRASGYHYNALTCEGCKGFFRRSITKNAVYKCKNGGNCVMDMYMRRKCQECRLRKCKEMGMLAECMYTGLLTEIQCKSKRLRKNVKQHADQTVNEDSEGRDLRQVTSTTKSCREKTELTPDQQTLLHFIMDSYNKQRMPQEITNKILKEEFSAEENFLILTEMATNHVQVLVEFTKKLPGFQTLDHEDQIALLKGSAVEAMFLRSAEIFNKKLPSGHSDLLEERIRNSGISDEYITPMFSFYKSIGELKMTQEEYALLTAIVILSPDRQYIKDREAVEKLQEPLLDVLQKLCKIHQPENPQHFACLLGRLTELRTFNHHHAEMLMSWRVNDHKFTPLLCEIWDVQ

For assay [20] the target is unchanged. Briefly: qHTS assay to identify small molecule agonists of the farnesoid-X-receptor (FXR) signaling pathway (AID 743220; active = well fitted activation curve with a large enough effect in the signal ratio in the repeat runs, not every such curve was filed as active; the % refers to the signal ratio). An outline of the steps:
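Beta-lactamase reporter under UAS control in GeneBLAzer FXR HEK 293T cells (5000/well) measured with LiveBLAzer FRET substrate after 2 h at room temperature. Compound exposure lasted 16 h at 37C.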

Where “and” joins values, the source holds several entries; their conditions need not be identical. Identical values can stand only once. Records with an inconclusive call do not appear. Some compounds were tested as several samples or in several runs, with calls that do not always agree. Calls of active or inactive are those of the source. Unless noted, calls follow the shape of the full dose curve.

Here are results for eight compounds from PubChem BioAssay (Tox21).

Chain of Retinoic acid receptor RXR-alpha (Homo sapiens) (P19793 whole entry, looked up): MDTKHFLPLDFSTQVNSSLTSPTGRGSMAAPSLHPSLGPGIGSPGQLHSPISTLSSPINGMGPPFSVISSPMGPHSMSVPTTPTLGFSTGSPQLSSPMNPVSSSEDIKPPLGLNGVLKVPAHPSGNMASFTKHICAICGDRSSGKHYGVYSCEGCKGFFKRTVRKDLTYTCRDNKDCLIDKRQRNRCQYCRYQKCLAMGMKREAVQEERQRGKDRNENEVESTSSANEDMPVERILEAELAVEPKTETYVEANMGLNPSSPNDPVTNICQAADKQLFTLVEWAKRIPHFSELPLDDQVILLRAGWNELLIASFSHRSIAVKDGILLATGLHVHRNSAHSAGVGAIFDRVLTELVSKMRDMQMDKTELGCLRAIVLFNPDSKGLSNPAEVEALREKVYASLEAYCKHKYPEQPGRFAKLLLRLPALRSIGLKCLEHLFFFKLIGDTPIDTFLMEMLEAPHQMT

On to `Clc1cccc(Cl)c1`, for which the Potency result in assay [1], in [2], in assay [3], in [4], in assay [5] and in assay [6] was “inactive” throughout. Moreover, the Potency entry in assay [8], in assay [9], in assay [10], in assay [11], in [12] and in assay [13] was “inactive” throughout. Moreover, the Potency result in assay [15] is “inactive”. In addition, the outcome in assay [7] and in assay [16] was inactive. Also, the Potency in [14] was 30.4 µM (active).

Turning to `C[N+](C)(C)CC(=O)O`, the Potency result in [1], in assay [2], in assay [3], in assay [4], in assay [6] and in [9] was “inactive” in each case. The Potency entry in assay [10], in [11], in [12], in [13], in assay [14] and in assay [15] was “inactive” each time. The compound was classed as inactive in assay [16].

In the case of `O=NN1CCOCC1`, the Potency result in [2], in assay [3], in assay [5], in assay [6], in assay [17] and in assay [9] was “inactive” throughout. Moreover, the Potency result in [10], in [11], in [12], in assay [13], in assay [14] and in assay [15] was “inactive” in each case. Also, the Potency result in assay [18] was “inactive”. Besides, the outcome in [7] and in assay [16] was inactive.

Consider `COP(=O)(NC(C)=O)SC` (stereo not drawn), for which the Potency result in assay [1], in assay [2], in [3], in [5], in assay [6] and in assay [8] was “inactive” throughout. In addition, the Potency entry in assay [9], in [10], in assay [11], in assay [12], in assay [13] and in assay [14] was “inactive” each time. The Potency entry in [15] and in [18] was “inactive” each time. The compound was called inactive in assay [7] and in assay [16].

As to `c1ccc(C2CO2)cc1` (stereo not drawn), the Potency entry in assay [1], in [2], in assay [3], in assay [4], in [5] and in assay [6] was “inactive” throughout. The Potency entry in [9], in assay [10], in assay [11], in assay [12], in assay [13] and in assay [14] was “inactive” in each case. The Potency result in [15] is “inactive”. Further, the compound was classed as inactive in assay [7] and in [16]. The Potency entry in assay [18] is “inactive and 17.4 µM (active)”.

`CC(C)CON=O`: the Potency result in [1], in [2], in [3], in [4], in assay [5] and in assay [6] was “inactive” throughout. Further, the Potency result in [8], in assay [9], in [10], in assay [11], in assay [12] and in assay [13] was “inactive” throughout. In addition, the Potency result in [14] and in [15] was “inactive” each time. Further, the outcome in assay [7] and in [16] was inactive.

For `N#Cc1cccnc1`, the Potency result in assay [1], in [2], in [3], in [19], in [5] and in assay [20] was “inactive” throughout. The Potency result in assay [6], in assay [17], in assay [8], in assay [9], in assay [10] and in [11] was “inactive” each time. In addition, the Potency result in [12], in [13], in assay [14], in assay [15] and in assay [18] was “inactive” in each case. Besides, the result in [7] and in assay [16] was inactive.

As to `O=S(=O)(O)C(F)(F)C(F)(F)C(F)(F)C(F)(F)C(F)(F)C(F)(F)C(F)(F)C(F)(F)F`, the Potency in assay [3] is 26.2 µM (active) and 43.6 µM (active); in [6], 41.6 µM (active) and 13.8 µM (active) and 6.16 µM (active). For the same compound, the outcome in assay [7] and in assay [16] was inactive. Moreover, the Potency result in [17], in [10], in assay [11], in [12], in assay [13] and in assay [14] was “inactive” each time. Besides, the Potency entry in [15] and in [18] was “inactive” throughout.
